Bioassay records from PubChem BioAssay.
Compounds with a hit are over-represented: about 6.7% of the library has one in this group of screens.
SW480 rereplic: A quantitative high throughput screen for small molecules that induce DNA re-replication in SW480 colon adenocarcinoma cells; Potency, µM (highest dose often 46.1 µM), for inactives: top-dose re-replication activation, hits mostly activators; AID 624297, 2012; SW480 DNA re-replication, Hoechst DNA content imaging, 48 h; 1.8% of 340,000 active; note: % of control where 0% means no effect; nearly all actives have a fitted effect of over 55% in size
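Cells (250 per well) received 23 nL compound or DMSO by pin tool and were kept 48 hr at 37 C, 5% CO2. Nuclei were then stained with Hoechst for 40 min and scanned for DNA content.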
KB-3-1 cytotox: qHTS assay for MDR1-selective chemotherapeutics: Primary screen using the parental adenocarcinoma cell KB-3-1; Potency, µM (doses to about 46.1 µM), usual class: cytotoxic; 1.4% of 400,000 active; AID 1347075, 2019; KB-3-1 viability, CellTiter-Glo ATP luminescence, 72 h; note: % is set by controls: 0 for no effect and ±100 for the full control effect; nearly all actives have a fitted effect of over 60% in size
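Multi-concentration cytotoxicity screen in KB-3-1 cells grown in DMEM lacking phenol red with 10% FBS. After 72 h at 37 °C with compound, ATP-dependent luminescence was recorded.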
MCF10A rereplic: A quantitative high throughput screen for small molecules that induce DNA re-replication in MCF 10a normal breast cells; MCF 10A DNA re-replication, Hoechst nuclear intensity, 48 h; Potency, µM (top dose mostly 46.1 µM), without a hit: top-dose activity, positive = re-replication, usual class: activators; 2.9% of 350,000 active; AID 624296, 2012; note: % of control where 0% means no effect; nearly all actives have a fitted effect of over 50% in size
KB-V1 MDR tox: qHTS assay for MDR1-selective chemotherapeutics: Primary screen using the drug-selected MDR subline cells KB-V1; Potency, µM (doses to about 46.1 µM), hits mostly cytotoxic; 3.4% of 400,000 active; KB-V1 MDR cells viability, CellTiter-Glo, 72 h; note: % is set by controls: 0 for no effect and ±100 for the full control effect; nearly all actives have a fitted effect of over 60% in size
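Following 72 h at 37 degrees C with compound, KB-V1 cell viability was read by CellTiter-Glo luminescence, medium being phenol-red-free DMEM plus 10% FBS; concentration-response parameters came from normalized, curve-fitted qHTS data.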
PINK1 expr mod: A Quantitative High throughput Screen to Identify Chemical Modulators of PINK1 Expression | Potency, µM (top dose mostly 76.6 µM), for the others: top-dose activation (PINK1 increase), most hits filed as activators | 0.2% of 410,000 active | PINK1 immunofluorescence, high-content cytometry, 24 h | AID 624263, 2012; active = well fitted activation curve with a large enough effect; inconclusive = small, poorly fitted or top-dose-only effect; cell line not stated here; note: % of control where 0% means no effect; nearly all actives have a fitted effect of over 65% in size
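Readout is PINK1 immunofluorescence, quantified alongside mitochondrial, cell and nuclear markers by laser-scanning microplate cytometry. Cells from a stable line were exposed to compound titrations (5 concentrations) for 24 hours, with CCCP controls.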
An asterisk follows results filed as active; i = inactive; ? = inconclusive; . = no result shown; ! = not confirmed by another sample; [ ] = another dose, or the depositor's remark. Unless noted, calls come from the whole dose curve; as a rule, active = well fitted curve in the direction sought with a large enough effect; inconclusive = small, poorly fitted or top-dose-only effect, or another doubt; inactive = no such curve, though single readings can be large; an effect the other way counts as inactive or inconclusive. Potency is the fitted concentration of half-maximal effect.

SMILES	SW480 rereplic	KB-3-1 cytotox	MCF10A rereplic	KB-V1 MDR tox	PINK1 expr mod
COc1cc2c(cc1OC)-c1nc3ccccc3c(=O)n1C(C)(C)C2	-2%	i	-6%	9.2µM*	2%[38.3 µM]
CCN(Cc1ccccc1)C(=S)Nc1cc(C(=O)OC)ccc1C(=O)OC	5%	i	2%	15µM*	1%
COC(=O)c1ccccc1NC(=O)CC(NCc1ccccc1)C(=O)O (stereo not drawn)	21µM*	i	0%	i	3%[38.3 µM]
Cc1cc(C)cc(NC(=O)CSc2nnc(CN3CCOCC3)n2C)c1	-12%	i	13%	i	1%
COc1cc(CNCc2cccnc2)ccc1OCC(=O)NC(C)(C)C	-101%	i	0%	i	2%
CSc1ccc(/C=C2\C=Cc3ccc([N+](=O)[O-])cc32)cc1	.	i	.	?	?
COCc1cc(C)nc(OCC(=O)N/N=C/c2ccc(O)cc2)c1C#N	18µM*	i	-1%	i	3%
O=C(C[n+]1cccc(NC(=O)c2ccccc2)c1)c1ccc(NC(=O)c2ccccc2)cc1	-2%	?	-3%	i	-3%
Cc1ccc2c(CC(=O)Nc3ccc(F)c(S(=O)(=O)N4CCOCC4)c3)coc2c1	-1%	i	-1%	i	1%
Cc1ccc(S(=O)(=O)N2CCCN(c3nc(-c4cccs4)nc4ccccc34)CC2)cc1	.	i	.	?	-1%
Cc1[nH]c2ccccc2c1C(=O)CN1CCN(c2ccc(Cl)cc2)CC1	25%	i	17%	i	10%
CCOC(=O)c1cc(-c2ccccc2)n(CCCC(=O)Nc2ccc(C(C)C)cc2)c1C	.	i	.	?	1%
CC(=O)Nc1ccc2ccccc2c1	-13%	i	18%	i	-1%[38.3 µM]
C[C@@H]1C[C@H]2[C@H]3C[C@@H](F)C4=CC(=O)C=C[C@]4(C)[C@@]3(Cl)[C@@H](O)C[C@@]2(C)[C@@H]1C(=O)COC(=O)C(C)(C)C	-1%	.	7%	.	.
Cc1ccc(CN2CCSc3ccc(C(=O)N4CCN(c5ncccn5)CC4)cc32)cc1	?	21µM*	?	21µM*	?
Cc1ccc(C)c(S(=O)(=O)N2CCCCC2CCNC(=O)C(=O)NCc2ccccc2)c1 (stereo not drawn)	?	26µM*	?	?	11%
COc1ccc2nc(NC(=O)C3CCCN3S(=O)(=O)c3ccc(C)cc3)sc2c1 (stereo not drawn)	5%	i	15%	18µM*	-2%
COc1ccc(/C(O)=C(\C#N)c2nc3ccccc3n2C)cc1OC	-12%	i	19%	5.8µM*	7%[38.3 µM]
O=C(CN(C1CCCCC1)S(=O)(=O)c1ccc(F)cc1)NCc1ccncc1	-4%	i	-11%	8.2µM*	0%
CC1CCCC(C)N1S(=O)(=O)c1ccc(S(=O)(=O)NCCc2ccncc2)cc1 (stereo not drawn)	0%	i	-6%	?	-1%[38.3 µM]
Oc1c(C(Nc2ccccn2)c2ccccc2)ccc2cccnc12 (stereo not drawn)	.	i	.	i	1%
COc1ccc2oc(C(=O)c3ccccc3)c(N)c2c1	?	i	15µM*	i	1%
NC(=O)NNc1ncc(C(F)(F)F)cc1Cl	?	i	-7%	i	2%
Cc1ccc(-n2nnnc2-c2cnc3ccc(Cl)cc3c2-c2ccccc2)cc1	?	7.3µM*	21µM*	?	9%
O=C(c1ccc2c(c1)N(Cc1cccc(Cl)c1)C(=O)c1ccccc1S2(=O)=O)N1CCc2ccccc21	.	.	.	.	2%
SMILES	SW480 rereplic	KB-3-1 cytotox	MCF10A rereplic	KB-V1 MDR tox	PINK1 expr mod
CN(CC(=O)Nc1ccccc1Cl)C(=O)c1cc(-c2cccs2)nn1-c1ccccc1	13%	i	?	?	-5%
O=C(CSc1nnc(CCc2ccccc2)n1-c1ccc(Cl)cc1)c1ccccc1	-5%	i	?	?	?
Clc1ccc(-c2csc(Nc3ccccc3)[n+]2Cc2ccco2)c(Cl)c1	-18%	?	?	?	17%
Cn1ccsc1=NC(=O)c1cccc(OC(F)F)c1	2%	i	14%	i	3%
Cc1cccc[n+]1CCCCCCCCCC[n+]1ccccc1C	-22%	1.5µM*	-2%	i	2%
Cc1ccc(S(=O)(=O)N(C)c2ccc(OCC(=O)Nc3nc4c(ccc5ccccc54)s3)cc2)cc1	-47%	i	1%	4.1µM*	0%
O=C(O)c1ccccc1C=NN1CCCCCC1	4%	i	-11%	i	1%
CC1(C)N=C(c2ccc(F)cc2)C(=O)N1CC(=O)Nc1ccccc1Cl	.	.	.	.	1%
CN(C)CCN(Cc1ccccc1)c1ccnc(N(C)C)c1C#N	-2%	i	4%	i	-2%
CC(C)(C)c1ccc(OCCCC(=O)Nc2nnc(C3CC3)s2)cc1	.	i	.	i	9%
O=C(NC12CC3CC(CC(C3)C1)C2)c1ccc(-c2ccc(Br)cc2)o1	?	i	21µM*	?	?
O=C(NCCN1CCN(c2ccccc2)CC1)c1cccn2c(=O)c3cc(Cl)ccc3nc12	-1%	i	4.1µM*	i	4%[38.3 µM]
COC(=O)c1ccc(NS(=O)(=O)c2ccc3[nH]c4c(c3c2)CCCC4)cc1	.	i	.	i	15%
CN(CC(=O)Nc1ccccc1Br)C(=O)c1ccccc1OCc1ccc(Cl)cc1	6%	?	20%	5.8µM*	-1%
COc1cc2c(cc1OC)C(c1ccc(-c3ccc(Cl)c(Cl)c3)o1)=NCC2	18µM*	16µM*!	2.3µM*	?	-4%
CC(C)c1ccccc1OCC(=O)NCC(c1cccs1)N1CCOCC1 (stereo not drawn)	-5%	i	2%	18µM*	2%
COc1ccccc1CCn1cnc(Cc2ccccc2)c1C(C)C	.	?	.	13µM*	?
N#Cc1ccc(CN2CCC3(CC2)CCN(C(=O)c2csnn2)CC3)cc1	.	.	.	.	0%
Cc1nc2c(-c3ccccc3)c[nH]n2c(=O)c1Cc1ccccc1	17%	12µM*	?	?	-3%
CCOc1ccc(C(=O)OCC(=O)N(Cc2ccccc2)Cc2ccccc2)cc1OC	-3%	i	-1%	23µM*	1%
CC(=O)c1cc2c(cc1NS(=O)(=O)c1ccccc1Br)OCO2	-2%	i	-3%	?	5%
